# Test results published in the supplement of paper PMC8728848.
# The full list was thinned out, with the strongest signals kept by preference.
# B1: Gal 7 (Homo sapiens) (protein)
# chain: MSNVPHKSSLPEGIRPGTVLRIRGLVPPNASRFHVNLLCGEEGGSDAALHFNPRLDTSEVVFNSKEGGSWGREESGPGVPFGRGQPFEVLIIASDDGFKAVVGDAQYHHFRHRLPLARVRLVEVGGDVQLDSVRIF
# Tests used:
# Assay in all cases: glycan array binding signal (z-score within array); higher = stronger binding
# Conditions in all cases: glycan notation: IUPAC condensed, linker removed; mutation: R74S
# [1] = molecular target: Fuc(a1-2)Gal(b1-3)GlcNAc(b1-3)[Neu5Ac(a2-6)Gal(b1-4)GlcNAc(b1-6)]Gal(b1-4)Glc
# Summary of the method: (§1)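 From the Consortium for Functional Glycomics database, 3228 arrays were curated, keeping only those whose protein sequence was available. Binding is given as a within-array Z-score averaged across arrays sharing a protein sequence and across linkers. Negative Z-scores can be read as non-binding.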
# Fuc(a1-2)Gal(b1-4)GlcNAc = molecular target: Fuc(a1-2)Gal(b1-4)GlcNAc
# Summary of the method: as §1
# [2] = molecular target: Fuc(a1-2)Gal(b1-4)GlcNAc(b1-2)Man(a1-3)[Fuc(a1-2)Gal(b1-4)GlcNAc(b1-2)Man(a1-6)]Man(b1-4)GlcNAc(b1-4)[Fuc(a1-6)]GlcNAc
# Summary of the method: as §1
# [3] = molecular target: Fuc(a1-2)Gal(b1-4)GlcNAc(b1-3)Gal(b1-4)GlcNAc(b1-2)Man(a1-3)[Fuc(a1-2)Gal(b1-4)GlcNAc(b1-3)Gal(b1-4)GlcNAc(b1-2)Man(a1-6)]Man(b1-4)GlcNAc(b1-4)GlcNAc
# Summary of the method: as §1
# [4] = molecular target: Fuc(a1-2)Gal(b1-4)GlcNAc(b1-6)GalNAc
# Summary of the method: as §1
# [5] = molecular target: Fuc(a1-2)Gal(b1-4)[Fuc(a1-3)]GlcNAc(b1-3)Gal(b1-4)[Fuc(a1-3)]GlcNAc(b1-3)Gal(b1-4)[Fuc(a1-3)]GlcNAc
# Summary of the method: as §1
# [6] = molecular target: Fuc(a1-2)Gal6S(b1-4)Glc6S
# Summary of the method: as §1
# [7] = molecular target: Fuc(a1-2)[Gal(a1-3)]Gal(b1-3)GlcNAc(b1-6)GalNAc
# Summary of the method: as §1
# [8] = molecular target: Fuc(a1-2)[Gal(a1-3)]Gal(b1-4)GlcNAc
# Summary of the method: as §1
# [9] = molecular target: Fuc(a1-2)[GalNAc(a1-3)]Gal(b1-3)GlcNAc(b1-2)Man(a1-3)[Fuc(a1-2)[GalNAc(a1-3)]Gal(b1-3)GlcNAc(b1-2)Man(a1-6)]Man(b1-4)GlcNAc(b1-4)GlcNAc
# Summary of the method: as §1
# [10] = molecular target: Fuc(a1-2)[GalNAc(a1-3)]Gal(b1-4)GlcNAc(b1-3)Gal(b1-4)GlcNAc(b1-3)Gal(b1-4)GlcNAc
# Summary of the method: as §1
# [11] = molecular target: Fuc(a1-3)[Gal(b1-4)]GlcNAc(b1-6)[Gal(b1-3)GlcNAc(b1-3)]Gal(b1-4)Glc
# Summary of the method: as §1
# Gal(a1-3)Gal(b1-4)Glc = molecular target: Gal(a1-3)Gal(b1-4)Glc
# Summary of the method: as §1
# [12] = molecular target: Gal(a1-4)Gal(b1-3)GlcNAc(b1-2)Man(a1-3)[Gal(a1-4)Gal(b1-3)GlcNAc(b1-2)Man(a1-6)]Man(b1-4)GlcNAc(b1-4)GlcNAc
# Summary of the method: as §1
# Gal(b1-3)Gal(b1-4)GlcNAc = molecular target: Gal(b1-3)Gal(b1-4)GlcNAc
# Summary of the method: as §1
# Gal(b1-3)GalNAc = molecular target: Gal(b1-3)GalNAc
# Summary of the method: as §1
# [13] = molecular target: Gal(b1-3)GlcNAc(b1-2)Man(a1-3)[Gal(b1-3)GlcNAc(b1-2)Man(a1-6)]Man(b1-4)GlcNAc(b1-4)[Fuc(a1-6)]GlcNAc
# Summary of the method: as §1
# Gal(b1-3)GlcNAc6S = molecular target: Gal(b1-3)GlcNAc6S
# Summary of the method: as §1
# [14] = molecular target: Gal(b1-3)[Fuc(a1-4)]GlcNAc(b1-6)GalNAc
# Summary of the method: as §1
# [15] = molecular target: Gal(b1-3)[Neu5Ac(a2-6)]GlcNAc(b1-4)Gal(b1-4)Glc
# Summary of the method: as §1
# [16] = molecular target: Gal(b1-4)GalNAc(a1-3)[Fuc(a1-2)]Gal(b1-4)GlcNAc
# Summary of the method: as §1
# [17] = molecular target: Gal(b1-4)GlcNAc(b1-3)Gal(b1-4)GlcNAc(b1-2)Man(a1-3)[Gal(b1-4)GlcNAc(b1-3)Gal(b1-4)GlcNAc(b1-2)Man(a1-6)]Man(b1-4)GlcNAc(b1-4)GlcNAc
# Summary of the method: as §1
# [18] = molecular target: Gal(b1-4)GlcNAc(b1-3)Gal(b1-4)GlcNAc(b1-2)[Gal(b1-4)GlcNAc(b1-3)Gal(b1-4)GlcNAc(b1-6)]Man(a1-6)[Gal(b1-4)GlcNAc(b1-3)Gal(b1-4)GlcNAc(b1-2)Man(a1-3)]Man(b1-4)GlcNAc(b1-4)GlcNAc
# Summary of the method: as §1
# [19] = molecular target: Gal(b1-4)GlcNAc(b1-3)Gal(b1-4)GlcNAc(b1-3)Gal(b1-4)GlcNAc(b1-2)[Gal(b1-4)GlcNAc(b1-3)Gal(b1-4)GlcNAc(b1-3)Gal(b1-4)GlcNAc(b1-6)]Man(a1-6)[Gal(b1-4)GlcNAc(b1-3)Gal(b1-4)GlcNAc(b1-3)Gal(b1-4)GlcNAc(b1-2)Man(a1-3)]Man(b1-4)GlcNAc(b1-4)[Fuc(a1-6)]GlcNAc
# Summary of the method: as §1
# [20] = molecular target: Gal(b1-4)GlcNAc(b1-3)Gal(b1-4)GlcNAc(b1-3)Gal(b1-4)GlcNAc(b1-3)Gal(b1-4)GlcNAc(b1-2)Man(a1-3)[Gal(b1-4)GlcNAc(b1-3)Gal(b1-4)GlcNAc(b1-3)Gal(b1-4)GlcNAc(b1-3)Gal(b1-4)GlcNAc(b1-2)Man(a1-6)]Man(b1-4)GlcNAc(b1-4)GlcNAc
# Summary of the method: as §1
binder,measurement,setting,value
B1,glycan array binding signal (z-score),[1],0.022
same,glycan array binding signal (z-score),Fuc(a1-2)Gal(b1-4)GlcNAc,-0.214
same,glycan array binding signal (z-score),[2],1.07
same,glycan array binding signal (z-score),[3],13.1
same,glycan array binding signal (z-score),[4],0.439
same,glycan array binding signal (z-score),[5],0.209
same,glycan array binding signal (z-score),[6],0.38
same,glycan array binding signal (z-score),[7],-0.325
same,glycan array binding signal (z-score),[8],-0.56
same,glycan array binding signal (z-score),[9],-0.27
same,glycan array binding signal (z-score),[10],-0.239
same,glycan array binding signal (z-score),[11],0.106
same,glycan array binding signal (z-score),Gal(a1-3)Gal(b1-4)Glc,0.28
same,glycan array binding signal (z-score),[12],-0.347
same,glycan array binding signal (z-score),Gal(b1-3)Gal(b1-4)GlcNAc,-0.425
same,glycan array binding signal (z-score),Gal(b1-3)GalNAc,-0.37
same,glycan array binding signal (z-score),[13],0.404
same,glycan array binding signal (z-score),Gal(b1-3)GlcNAc6S,-0.422
same,glycan array binding signal (z-score),[14],-0.149
same,glycan array binding signal (z-score),[15],-0.354
same,glycan array binding signal (z-score),[16],-0.282
same,glycan array binding signal (z-score),[17],3.67
same,glycan array binding signal (z-score),[18],1.49
same,glycan array binding signal (z-score),[19],3.31
same,glycan array binding signal (z-score),[20],5.53
